{"source": "PubChem BioAssay (NCATS)", "note": "Inconclusive results are not listed. Values without a mark were called inactive. Activity calls are given as the source filed them. The call rests on the fitted dose curve; in most records, active means well fitted cell-killing curve with a large enough effect; inconclusive means small, poorly fitted or top-dose-only effect, or effect the other way; inactive means no such curve, though single readings can be large or run the other way. Potency means the concentration at half of the fitted maximal effect.", "data": [{"assay": "Quantitative High-Throughput drug screen in 47 multiple myeloma cell lines against the NCATS MIPE library collection: LP1_DSMZ cell viability assay (AID 1918982); further: nearly all actives have a fitted effect of over 35% in size", "conditions": "LP1 myeloma viability, CellTiter-Glo ATP luminescence, 48 h; series mostly up to 45.8 µM; viability (% of control): at the top concentration", "excerpt": "PI: Beverly A. Mock Ph.D.\nLaboratory of Cancer Biology and Genetics,\nCenter for Cancer Research, National Cancer Institute,\nNational Institute of Health, Bethesda, Maryland\nDrug resistance and disease progression are common in multiple myeloma (MM) patients, underscoring the need for new therapeutic combinations. […] We hypothesized that effective combinations would reduce MYC expression and enhance p16 activity. […] These preclinical data identify potentially useful drug combinations for evaluation in drug-resistant MM and reveal potential mechanisms of combined drug sensitivity.\nDescribed herein is the primary MIPE qHTS used to cherrypick compounds. Validated compounds were then further tested for potential synergistic activiy.\n[1] Peat TJ, Gaikwad SM, Dubois W, Gyabaah-Kessie N, Zhang S, Gorjifard S, Phyo Z, Andres M, Hughitt VK, Simpson RM, Miller MA, Girvin AT, Taylor A, Williams D, D'Antonio N, Zhang Y, Rajagopalan A, Flietner E, Wilson K, Zhang X, Shinn P, Klumpp-Thomas C, McKnight C, Itkin Z, Chen L, Kazandijian D, Zhang J, Michalowski AM, Simmons JK, Keats J, Thomas CJ, Mock BA. Drug combinations identified by high-throughput screening promote cell cycle transition and upregulate Smad pathways in myeloma. Cancer Lett. 2023 Aug 1;568:216284. doi: 10.1016/j.canlet.2023.216284. Epub 2023 Jun 24. PMID: 37356470; PMCID: PMC10408729.\nSEQUENCE No. (e.g., 1, 2, 3, etc.); […] (e.g., Cells, Incubation, Reagent, etc.); VALUE and DESCRIPTION.\n1; Cells; 5 uL; white, solid bottom 1536-well Greiner assay plate.\n2; Compounds; 23 nL; Kalypsis pin tool (Wako USA) equipped with a 1536-well pin head to transfer to the assay plates.\n3; Incubation; 48 hours; 37C incubation.\n4; Reagent;5uL; CellTiter Glo (Promega).\n5; Detector; 425V; Luminescence; Viewlux PerkinElmer.\nNOTES (numbers refer to Sequence numbers above)\n1. The cell-based screening methods employed in this study were like those previously published. Briefly, the corresponding myeloma cell lines were screened in 1,536-well plates with 500 cells, 5-uL per well for inhibition of cell viability (assessed by measuring ATP levels with CellTiterGlo).\n2. NCATS MIPE 4.0 library of approved and investigational drugs were added using the Kalypsis pin tool. Wells treated with DMSO only for 100% viability and media only for 0% viability were used as controls.\n3. The assay plates were covered and incubated for 48 hours in a 37C, 5% CO2 incubator with controlled humidity.\n4. After 48 hours, CellTilter-GloTM luminescent substrate mix (Promega) reagent was added to the assay plate and plates we incubated for 5 min at room temperature.\n5. Signal was measured as median relative luminescence units on a ViewLux (PerkinElmer) multiplate reader.\n[1] Heske CM, Davis MI, Baumgart JT, Wilson K, Gormally MV, Chen L, Zhang X, Ceribelli M, Duveau DY, Guha R, Ferrer M, Arnaldez FI, Ji J, Tran HL, Zhang Y, Mendoza A, Helman LJ, Thomas CJ. Matrix Screen Identifies Synergistic Combination of PARP Inhibitors and Nicotinamide Phosphoribosyltransferase (NAMPT) Inhibitors in Ewing Sarcoma. Clin Cancer Res. 2017 Dec 1;23(23):7301-7311. doi: 10.1158/1078-0432.CCR-17-1121. Epub 2017 Sep 12. PMID: 28899971; PMCID: PMC6636827.", "units": {"viability (% of control)": "%"}, "values": [{"smiles": "O=c1c(-c2ccc(O)cc2)coc2cc(O)ccc12", "viability (% of control)": 107}, {"smiles": "Cc1cc(OCCCc2c(C(=O)O)n(Cc3cccnc3)c3c(-c4c(COc5ccc(N6CCN([S+](C)(=O)[O-])CC6)cc5)nn(C)c4C)cccc23)cc(C)c1Cl", "Potency": "14.8 µM (active)"}, {"smiles": "CC(C)OC(=O)CCCC=CC[C@@H]1[C@H](C=C[C@@H](O)COc2cccc(C(F)(F)F)c2)[C@H](O)C[C@@H]1O", "Potency": "14.8 µM (active)"}, {"smiles": "CC(C)=CC[C@@H](O)C1=CC(=O)c2c(O)ccc(O)c2C1=O", "Potency": "3.32 µM (active)"}, {"smiles": "OC[C@H]1O[C@@H](n2cnc3c2NC=NC[C@@H]3O)C[C@H]1O", "viability (% of control)": 92.9}, {"smiles": "NC[C@@H]1O[C@@H](O[C@H]2[C@@H](O)[C@H](O[C@@H]3[C@@H](O)[C@@H](N)C[C@H](N)[C@H]3O[C@H]3O[C@H](CN)[C@@H](O)[C@@H](O)[C@H]3N)O[C@H]2CO)[C@H](N)[C@@H](O)[C@@H]1O", "viability (% of control)": 114}, {"smiles": "Cc1ccc(F)c(NC(=O)Nc2ccc(-c3cccc4[nH]nc(N)c34)cc2)c1", "Potency": "16.6 µM (active)"}, {"smiles": "COc1ccc2cccc(CCNC(C)=O)c2c1", "viability (% of control)": 103}, {"smiles": "COc1cc2c(cc1OC)CN(CCc1ccc(NC(=O)c3cc(OC)c(OC)cc3NC(=O)c3cnc4ccccc4c3)cc1)CC2", "viability (% of control)": 86.4}, {"smiles": "N#C[C@H]1C[C@H]2C[C@@H]2N1C(=O)[C@@H](N)C12CC3CC(CC(O)(C3)C1)C2", "viability (% of control)": 99.5}, {"smiles": "CCN(CC)CCOc1ccc(C(=C(Cl)c2ccccc2)c2ccccc2)cc1", "viability (% of control)": 89.6}, {"smiles": "O=C(OCC#CCSc1nnc(-c2cccc3ccccc23)o1)c1cc2ccccc2s1", "viability (% of control)": 92.6}, {"smiles": "COc1ccc(C2Sc3ccccc3N(CCN(C)C)C(=O)C2OC(C)=O)cc1", "note": "(stereo not given)", "Potency": "0.0017 µM (active)"}, {"smiles": "C=C1C(=O)[C@@]23C(CC[C@@H]1[C@H]2O)[C@@]12CO[C@]3(O)[C@@H](O)[C@@H]1C(C)(C)CC[C@@H]2O", "note": "(stereo not given in full)", "Potency": "4.18 µM (active)"}, {"smiles": "CC1(C)O[C@H]2C[C@@H]3[C@H]4CCC5=CC(=O)C=C[C@]5(C)[C@@]4(F)[C@@H](O)C[C@]3(C)[C@]2(C(=O)CO)O1", "Potency": "0.0132 µM (active)"}, {"smiles": "CCc1ccc(C=C2SC(=S)NC2=O)cc1", "viability (% of control)": 86.6}, {"smiles": "CN1C[C@H]2c3ccccc3Oc3ccc(Cl)cc3[C@@H]2C1", "viability (% of control)": 86}, {"smiles": "O=C1NC(=O)C(=Cc2ccc3c(c2)OC(F)(F)O3)S1", "Potency": "18.7 µM (active)"}, {"smiles": "O=C1C[C@@H](c2ccc(O)cc2)Oc2cc(O)cc(O)c21", "viability (% of control)": 94.9}, {"smiles": "COc1ccc(-c2oc3c(CC=C(C)C)c(OC4O[C@H](CO)[C@@H](O)[C@H](O)[C@@H]4O)cc(O)c3c(=O)c2OC2O[C@@H](C)[C@H](O)[C@@H](O)[C@@H]2O)cc1", "note": "(stereo not given in full)", "Potency": "20.9 µM (active)"}, {"smiles": "O=C(Nc1c(Cl)cncc1Cl)c1ccc(OC(F)F)c(OCC2CC2)c1", "viability (% of control)": 93}, {"smiles": "COc1cc2ncnc(Nc3ccc(F)c(Cl)c3)c2cc1OCCCN1CCOCC1", "Potency": "48.1 µM (active)"}, {"smiles": "O=c1[nH]cnc2c1ncn2[C@H]1CC[C@@H](CO)O1", "viability (% of control)": 127}, {"smiles": "CCNc1cc(NC2CCC(O)CC2)nc(Nc2ccc3c(ccn3Cc3ccccc3)c2)n1", "note": "(stereo not given)", "Potency": "20.9 µM (active)"}, {"smiles": "CC(=O)OC1C(C)OC(Oc2c(-c3ccc(O)cc3)oc3cc(O)cc(O)c3c2=O)C(O)C1OC(C)=O", "note": "(stereo not given)", "viability (% of control)": 143}, {"smiles": "CC(C)(C)c1cc(C(=O)O)c(NC(=O)Nc2ccc3[nH]ncc3c2)s1", "viability (% of control)": 100}, {"smiles": "COC(=O)C1=CO[C@@H](O)[C@@H]2C(CO)=CC[C@@H]12", "viability (% of control)": 86.3}, {"smiles": "O=c1cc(CN2CCOCC2)occ1OCCCCCSc1ccnc2cc(C(F)(F)F)ccc12", "Potency": "18.7 µM (active)"}, {"smiles": "Cc1nnc(C(C)C)n1C1C[C@H]2CC[C@@H](C1)N2CC[C@H](NC(=O)C1CCC(F)(F)CC1)c1ccccc1", "note": "(stereo not given in full)", "viability (% of control)": 97.5}, {"smiles": "Nc1ncnc2ccccc12", "viability (% of control)": 104}, {"smiles": "CC(C)(C(=O)NCC(F)(F)C(F)(F)F)C(=O)N[C@@H]1C(=O)Nc2ccccc2-c2ccccc21", "viability (% of control)": 104}, {"smiles": "Cc1c(O)cccc1C(=O)N[C@@H](CSc1ccccc1)[C@H](O)CN1C[C@H]2CCCC[C@@H]2C[C@@H]1C(=O)NC(C)(C)C", "Potency": "20.9 µM (active)"}, {"smiles": "CCC(=O)NC[C@H](Cc1ccc(OCCc2nc(-c3ccccc3)oc2C)cc1)NC(C)=CC(=O)c1ccc(C(F)(F)F)cc1", "Potency": "18.7 µM (active)"}, {"smiles": "Cn1cc(C=C2C(=O)Nc3cccnc32)c2ccccc21", "viability (% of control)": 116}, {"smiles": "CCCCCN(C)CCC(O)(P(=O)(O)O)P(=O)(O)O", "viability (% of control)": 105}, {"smiles": "C[C@]12CC[C@@H]3c4ccc(O)cc4CC[C@H]3[C@H]1C[C@@H](O)[C@H]2O", "viability (% of control)": 84.5}, {"smiles": "CC(C)(C)COc1ccc(-n2cc(C(=O)O)cn2)cc1C#N", "viability (% of control)": 92.2}, {"smiles": "O=C1C(Cl)=C(NCCN2CCOCC2)C(=O)c2ncccc21", "Potency": "8.33 µM (active)"}, {"smiles": "O=C(Nc1cc(Cl)cc2c1[nH]c1cnccc12)c1cccnc1", "viability (% of control)": 76.7}, {"smiles": "CC(C)C[C@H](CC(=O)O)C(=O)N[C@@H](Cc1c[nH]c2ccccc12)C(=O)N[C@@H](C)c1ccccc1", "viability (% of control)": 91.3}]}]}
